Assay outcomes: PubChem, National Center for Advancing Translational Sciences (NCATS)
3T3 cytotox – cytotoxic compounds in NIH 3T3 cells | NIH 3T3 viability, CellTiter-Glo ATP luminescence, 48-72 h | Potency, µM (titrated, usually from 96.7 µM), for inactives: at the top dose activity change, negative = cytotoxicity, hits mostly inhibitors | actives 4.3% (n = 94,000) | AID 1345082; further: nearly all actives have a fitted effect of over 55% in size
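Cytotoxicity was measured by CellTiter-Glo ATP luminescence after 48 or 72 h compound exposure at 37 °C. Mouse NIH 3T3 fibroblasts were seeded at 400 cells/well and dosed by 23 nL pin transfer.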
HEK cytotox – cytotoxic compounds in HEK 293 cells | HEK 293 viability, ATP luminescence (CellTiter-Glo), 48-72 h | Potency, µM (titrated, usually from 115 µM), for the others: at the highest dose activity change, negative = cytotoxicity, most hits filed as inhibitors | actives 6.6% (n = 94,000); further: nearly all actives have a fitted effect of over 60% in size
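HEK 293 cells at 250 cells/well were exposed to compounds by pintool transfer for 48 or 72 hr at 37 degree Celsius, 5% CO2. Viability was read as ATP-coupled luminescence with CellTiter-Glo after 10 min at room temperature.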
FLuc inh – blocks purified firefly luciferase enzyme activity; AID 1347043; actives 2.5% (n = 76,000); Potency, µM (doses to about 115 µM), usual class: inhibitors; purified P. pyralis luciferase, luminescence, biochemical; P08659; further: nearly all actives have a fitted effect of over 65% in size
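Biochemical qHTS: compound (6-point titration) added to 10uM D-luciferin plus 10uM ATP in Tris acetate pH 7.5 buffer with Mg, Tween-20 and BSA, then purified enzyme at 10nM; light output imaged.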
hNpr1 antagonist – blocks ANP-stimulated signaling of human Npr1 receptor. P16066. HEK293 hNpr1 GloSensor cGMP, ANP-stimulated luminescence. Potency, µM (doses to about 46.3 µM), inactives show at the highest dose activity change, negative = inhibition, most hits filed as inhibitors. actives 1.6% (n = 76,000). AID 1347048; calls by dose curve; further: nearly all actives have a fitted effect of over 60% in size
Target sequence (P16066 whole entry, looked up): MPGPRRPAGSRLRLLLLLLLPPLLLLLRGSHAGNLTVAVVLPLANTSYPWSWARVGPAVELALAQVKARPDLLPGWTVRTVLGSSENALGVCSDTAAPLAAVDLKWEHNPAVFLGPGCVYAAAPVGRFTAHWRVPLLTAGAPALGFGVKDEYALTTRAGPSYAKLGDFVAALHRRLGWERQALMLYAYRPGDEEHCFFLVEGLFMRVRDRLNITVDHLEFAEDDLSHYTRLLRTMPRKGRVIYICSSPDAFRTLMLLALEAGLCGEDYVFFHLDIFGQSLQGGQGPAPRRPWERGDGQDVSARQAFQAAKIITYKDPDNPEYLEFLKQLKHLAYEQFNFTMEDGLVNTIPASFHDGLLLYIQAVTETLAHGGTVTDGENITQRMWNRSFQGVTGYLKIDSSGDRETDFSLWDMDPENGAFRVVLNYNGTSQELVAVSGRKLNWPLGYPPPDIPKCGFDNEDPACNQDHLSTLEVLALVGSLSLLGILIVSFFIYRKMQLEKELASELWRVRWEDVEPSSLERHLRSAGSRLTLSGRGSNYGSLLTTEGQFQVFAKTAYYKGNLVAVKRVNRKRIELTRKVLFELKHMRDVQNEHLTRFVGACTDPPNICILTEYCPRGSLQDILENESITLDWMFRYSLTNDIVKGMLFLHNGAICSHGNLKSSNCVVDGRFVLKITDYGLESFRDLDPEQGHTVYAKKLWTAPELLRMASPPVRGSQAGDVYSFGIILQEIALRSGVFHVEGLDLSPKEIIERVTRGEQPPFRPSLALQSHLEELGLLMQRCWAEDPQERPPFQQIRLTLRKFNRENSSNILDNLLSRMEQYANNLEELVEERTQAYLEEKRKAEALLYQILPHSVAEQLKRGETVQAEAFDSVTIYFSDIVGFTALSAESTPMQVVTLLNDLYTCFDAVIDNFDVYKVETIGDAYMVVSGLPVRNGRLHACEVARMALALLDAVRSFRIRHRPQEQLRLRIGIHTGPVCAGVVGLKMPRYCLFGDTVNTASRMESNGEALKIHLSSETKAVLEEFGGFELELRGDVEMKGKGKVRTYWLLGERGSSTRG
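Compound pre-incubated 30 min at room temperature on GloSensor-loaded HEK293 cells stably carrying hNpr1 and the pGS-40F cGMP biosensor. Stimulation uses hNppA at 0.1 nM final; luminescence is taken at baseline and 20 min post-agonist.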
Active calls of the source: *; i = inactive; ? = inconclusive; nt = not tested or not shown; ! = repeats disagree; [ ] = remark or other dose. Shown are actives, neighbours in structure and some others; about 11% of the full set was active somewhere. Unless noted, the call rests on the fitted dose curve; in most records, active means well fitted curve in the direction sought with a large enough effect; inconclusive means small, poorly fitted or top-dose-only effect, or another doubt; inactive means no such curve, though single readings can be large; an effect the other way counts as inactive or inconclusive. On the % scale 0 is the no-effect control and ±100 the full control effect; potency means the concentration at half of the fitted maximal effect.

SMILES	3T3 cytotox	HEK cytotox	FLuc inh	hNpr1 antagonist
CCOc1ccc(CC(=O)NCCn2ccn3nc(-c4cccc(OC)c4)cc3c2=O)cc1	?	?	?	-8.0%
CC(=O)Nc1cccc(-c2nccc3c(=O)cc(-c4ccncc4)oc23)c1	?	i	i	2.7%[70.6 µM]
Fc1ccccc1CN1CCOC[C@H]1c1ncc(-c2ccc(Cl)s2)[nH]1	89.1µM*	?	i	?
C[S+](=O)([O-])N1CCC(Cn2ccc3c(N4CCOCC4)nc(-c4ccncc4)cc32)CC1	28.2µM*	?	i	3.0%
Clc1cccc(CN2CC[C@H](c3nc4ccccc4s3)C2)c1	?	100µM*	50.1µM*	3.3%[70.6 µM]
COc1ccccc1CN1CC(c2noc(-c3sccc3C)n2)CC1=O (centres undefined)	?	39.8µM*	i	7.8%
O=C1Nc2ccccc2CC12CN(Cc1ccc(F)c(F)c1F)C2	-23.0%	?	nt	nt
c1ccc(-c2cnc3n[nH]c(-c4ccccc4)c3n2)cc1	?	100µM*	i	-11.6%[70.6 µM]
CC(=O)Nc1ccc(NC[C@@H]2C=C(C)[C@H](Cc3nnc(C)o3)C[C@H]2C(C)C)cn1	-14.0%[174 µM]	112µM*	i	-0.6%[70.6 µM]
CN(Cc1ccc(-c2ccccc2)cc1)S(C)(=O)=O	?	?	14.1µM*	0.6%[70.6 µM]
Cc1cc(CNC(=O)c2ccc(S(N)(=O)=O)cc2)c2[nH]c(C)c(C)c2c1	-15.4%	-1.1%	i	-0.3%
O=C(c1ccc(F)c(Cl)c1)N1CCN(c2cc(-c3ccccc3)[nH]n2)CC1	?	?	i	-29.2%
Cc1ccc(C(=O)Nc2cc(C3CCCC3)nn2C)cc1	-23.5%[138 µM]	?	nt	nt
CCCCC(=O)N1CCc2c(nc3cc(-c4ccccc4Cl)[nH]n3c2=O)C1	15.8µM*	?	i	-5.9%
CCn1cc(CN2CC(Oc3ccc(-c4noc(-c5cccnc5)n4)cc3)C2)cn1	?	?	i	1.0%
Cc1ccsc1C(=O)NC1CCN(c2cc(C(F)(F)F)ncn2)CC1	-27.6%	?	i	?
O=C(COc1ccccc1)NC[C@H]1Cn2c(-c3ccc(Cl)cc3)cnc2CO1	?	100µM*	i	-12.8%[70.6 µM]
Fc1ccc(-c2cnc([C@@H]3COCCN3Cc3ccccc3F)[nH]2)c(F)c1	?	100µM*	i	-30.5%[70.6 µM]
COc1cc2c(cc1OC)CN(C1CCCN(Cc3c(O)cccc3OC)C1)CC2 (centres undefined)	-24.3%	-22.0%	i	-12.8%
Clc1cccc(-c2noc(-c3ncn4c3COC(c3ccccc3Cl)C4)n2)c1 (centres undefined)	-12.4%	-18.3%	?	-2.8%
Cc1noc(-c2cn(C3CCN(C(=O)c4ccc(C)s4)CC3)nn2)n1	-25.7%	-8.7%	i	25.0%
Cc1noc(C)c1-c1cc2cc(CO)oc2c(NCC2CCOCC2)n1	22.4µM*	?	i	-11.6%[70.6 µM]
Cc1noc(-c2cn(C3CCN(C(=O)Cc4ccc(OC(F)(F)F)cc4)CC3)nn2)n1	?	?	i	-10.3%
c1ccc(-c2nc(CC3CCNC3)no2)cc1 (centres undefined)	-15.1%	-16.5%	i	-2.5%
COc1cccc(-c2ccc(CN3CCCC(NC(=O)c4ccc(C)cc4)C3)cc2)c1 (centres undefined)	?	22.4µM*	nt	nt
SMILES	3T3 cytotox	HEK cytotox	FLuc inh	hNpr1 antagonist
CCOC(=O)C1CCN(C(=O)C2CCCN(Cc3cccc(-c4ccsc4)c3)C2)CC1 (centres undefined)	?	35.5µM*	nt	nt
COc1ccccc1-c1ccc(C(=O)N2CCC(NC(C)=O)CC2)cc1	-19.4%	?	nt	nt
CN(C)S(=O)(=O)N1CCc2nc3cc(-c4ccccc4)[nH]n3c(=O)c2C1	-18.4%	-2.2%	0.447µM*	2.3%
COCCN1CCNc2nc(COc3ccc(C(C)C)cc3)n(Cc3ccccc3)c2C1=O	?	63.1µM*	i	-0.1%
COc1ccccc1-c1ccc(CN2CCCCC2C(=O)NCc2cccc(F)c2)cc1 (centres undefined)	?	31.6µM*!	nt	nt
COc1ccc(-c2[nH]nc3ncc(C(=O)N4C[C@@H](C)O[C@@H](C)C4)nc23)c(C)c1	?	?	i	7.7%[70.6 µM]
Cn1ncc2c(C(=O)NCC3CCCCC3)cc(C(C)(C)C)nc21	-22.8%[138 µM]	-17.5%[172 µM]	nt	nt
CN(Cc1cccnc1)c1nc2c(c(=O)[nH]1)CCN(Cc1cccc(Cl)c1F)CC2	?	25.1µM*	i	-12.2%
COc1cccc(CC(=O)N2CCCn3nc(C)c(-c4ccccc4C(C)C)c32)c1	?	?	i	?
Cc1ccccc1-n1cc(-c2ccnc(NC(C)Cc3ccncc3)n2)cn1 (centres undefined)	?	35.5µM*	i	?
c1ccc(CCN2CCNc3cc(Nc4ccc(N5CCOCC5)cc4)ncc3C2)cc1	35.5µM*	50.1µM*	i	-4.6%[70.6 µM]
CC(C)c1noc(-c2cccn3c(CNC(=O)c4nccc5ccccc45)nnc23)n1	-17.4%	0.5%	i	2.9%
Cc1ccc(C2Cn3cnc(C(=O)N4CCC(C(=O)NCc5ccccc5C)CC4)c3CO2)cc1 (centres undefined)	2.0%	-1.9%	?	-2.6%
O=C(COc1ccc(F)cc1)NCc1nnc2ccc(-c3ccccc3)nn12	-13.7%	-21.2%	i	1.1%
C=CCCC(=O)N1[C@@H](c2ccco2)[C@@H](C(=O)OCC)C[C@]12CCCCN(CCOC(C)=O)C2=O	-27.9%	?	nt	nt
O=[S+]([O-])(CCC(F)(F)F)NC1CCN(Cc2cccc(-c3cccs3)c2)CC1	22.4µM*	?	nt	nt
O=C(c1nnc(COc2ccc(OC(F)(F)F)cc2)n1-c1ccccc1)N1CCC[C@@H]1C(c1ccccc1)c1ccccc1	4.47µM*	?	i	3.6%
O=C1NCc2ccccc2CC12CCN(Cc1ccc(Oc3ccccc3)cc1)C2 (centres undefined)	31.6µM*	?	nt	nt
CCOc1ccccc1C(=O)N1CCC(Cc2nc(-c3ccc(F)cc3)no2)CC1	?	?	i	?
O=C1c2c(nc(COc3cccc(F)c3)n2Cc2ccccc2)NCCN1CCOc1ccccc1	35.5µM*	?	i	-26.3%
Cn1ncc2c(C(=O)NCCc3ccc(F)cc3)cc(-c3ccc(C(F)(F)F)cc3)nc21	-11.7%	i	nt	nt
CCOCCNC(=O)C1CCCN1Cc1ccc(-c2cc(C)cc(C)c2)cc1 (centres undefined)	?	35.5µM*	nt	nt
Cc1nc(-c2ccc(Cl)cc2)n(Cc2ccccc2)c(=O)c1CCO	?	44.7µM*	i	-1.5%
COc1cc(OC)cc(C(=O)NCCn2ccn3nc(-c4cccc(OC)c4)cc3c2=O)c1	-24.2%	-23.8%	17.8µM*	-16.1%
